Hits are enriched below; roughly 8.1% of the tested compounds scored in any of these assays.
ELG1 DNA repair: blocks ELG1-dependent DNA repair in HEK293T cells | HEK293T ELG1-luciferase reporter, luminescence, 16 h; DNA damage induced by 5-fluorouridine | Potency, µM (titrated, usually from 46.1 µM), without a hit: at the top dose activity change, negative = inhibition, usual class: inhibitors | 330,000 tested, 2.3% active | AID 504467; also: % is scaled to controls: 0 for no effect and ±100 for the full control effect; nearly all actives have a fitted effect of over 55% in size
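Quantitative HTS, concentration-response format. 2,000 cells/well co-treated with 5-fluorouridine and compound, 16 hr in 5% CO2 at 37 °C; ONE-Glo luminescence read after 30 min.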
KB-V1 MDR tox: KB-V1 MDR subline cytotoxicity. KB-V1 MDR cells viability, CellTiter-Glo, 72 h. Potency, µM (top dose mostly 46.1 µM), most hits filed as cytotoxic. 400,000 tested, 3.4% active. AID 1347076; also: % is scaled to controls: 0 for no effect and ±100 for the full control effect; nearly all actives have a fitted effect of over 60% in size
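KB-V1 cells (P-gp-expressing MDR subline of KB-3-1) in phenol-red-free DMEM with 10% FBS were exposed to library compounds over a concentration series for 72 h at 37 degrees C. Viability read by CellTiter-Glo luminescence; concentration-effect curves fitted after normalization.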
SW480 rereplic: inducers of DNA re-replication in SW480 colon cancer cells. SW480 DNA re-replication, Hoechst DNA content imaging, 48 h. Potency, µM (doses to about 46.1 µM), without a hit: at the top dose re-replication activation, most hits filed as activators. 340,000 tested, 1.8% active. AID 624297; also: % of control where 0% means no effect; nearly all actives have a fitted effect of over 55% in size
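DNA re-replication was detected as more nuclei of elevated Hoechst intensity after 48 hr exposure to compound (23 nL pinned per well of 250 cells).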
KB-3-1 tox: kills parental KB-3-1 adenocarcinoma cells. KB-3-1 viability, CellTiter-Glo ATP luminescence, 72 h. Potency, µM (top dose mostly 46.1 µM), most hits filed as cytotoxic. 400,000 tested, 1.4% active. AID 1347075; also: % is scaled to controls: 0 for no effect and ±100 for the full control effect; nearly all actives have a fitted effect of over 60% in size
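Luminescent ATP read-out (CellTiter-Glo) measures survival of drug-naive KB-3-1 cells after 72 h compound exposure at 37 °C. Titration series was screened from lowest to highest concentration, with DMSO vehicle plates as background controls.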
MCF10A rerep: DNA re-replication induction in MCF 10a cells | MCF 10A DNA re-replication, Hoechst nuclear intensity, 48 h | Potency, µM (doses to about 46.1 µM), for inactives: top-dose activity, positive = re-replication, most hits filed as activators | 350,000 tested, 2.9% active | AID 624296; also: % of control where 0% means no effect; nearly all actives have a fitted effect of over 50% in size
Starred values were filed as active, the others as inactive; i = inactive; ? = inconclusive; · = not tested or not shown; [ ] = another dose, or the depositor's remark. Calls follow the shape of the dose curve; as a rule, active = well fitted curve in the direction sought with a large enough effect; inconclusive = small, poorly fitted or top-dose-only effect, or another doubt; inactive = no such curve, though single readings can be large; an effect the other way counts as inactive or inconclusive. Potency is read from the fitted curve at half-maximal effect.

SMILES	ELG1 DNA repair	KB-V1 MDR tox	SW480 rereplic	KB-3-1 tox	MCF10A rerep
Cc1ccc(C)n1-c1ccc(N2CCOCC2)c([N+](=O)[O-])c1	?	i	?	?	?
CCC(Sc1nc2cc(OC)c(OC)cc2c(=O)n1CCc1ccc(OC)c(OC)c1)C(=O)NCCOC (stereo not given)	18.3µM*	?	?	i	22.4%
CCC(=O)Nc1cc(-c2nn(C)c(=O)c3ccccc23)ccc1OC	?	11.6µM*	-5.2%	i	3.0%
CC(C)CSC1=NSC2=NC(=O)/C(=C\c3ccccc3)C(=N)N12	?	i	24.8%	i	14.6µM*
Cc1cccn2cc(-c3ccc(S(=O)(=O)N4CCOCC4)cc3)nc12	?	2.31µM*	-4.3%	i	1.2%
CCCCCn1c(N(C)Cc2ccccc2)nc2c1c(=O)[nH]c(=O)n2C	-21.8%	i	0.7%	i	0.9%
CCCOc1ccc(NC(=O)CC2C(=O)N(CC)C(=S)N2Cc2cccs2)cc1 (stereo not given)	-8.3%	14.6µM*	17.3%	?	7.7%
O=C(NCc1ccncc1)C(=O)NCC(c1ccco1)N1CCN(c2ccccc2)CC1 (stereo not given)	20.6µM*	?	-9.7%	i	9.7%
Cc1ccc(NC(=S)N2CCC(c3nc4ccccc4s3)CC2)cc1C	-17.4%	i	-5.5%	i	-1.7%
COC(=O)c1cccc(/C=N/NC(N)=S)c1O	4.9%	14.6µM*	?	?	24.1%
CCOc1nc(C)ccc1-c1noc(-c2ccncc2)n1	?	i	-6.6%	i	-0.9%
O=C(Nc1cc(S(=O)(=O)N2CCOCC2)ccc1N1CCCC1)c1ccc2c(c1)S(=O)(=O)c1ccccc1C2=O	10.3µM*	i	-4.0%	i	2.2%
Cc1ccc(C2(C)NC(=O)N(CC(=O)c3ccc(Cl)s3)C2=O)cc1 (stereo not given)	1.4%	20.6µM*	-2.8%	i	-0.2%
O=C(NCc1nc2ccccc2[nH]1)c1cccc(S(=O)(=O)N2CCCCC2)c1	-9.7%	i	-6.8%	i	1.2%
O=C(Cn1c(=O)n(-c2ccccc2)c(=O)c2oc3ccccc3c21)Nc1ccccc1	?	14.6µM*	-4.4%	i	?
CCOC(=O)c1c(-c2ccc(-c3ccccc3)cc2)csc1NC(=O)c1cccc(N2C(=O)CCC2=O)c1	7.31µM*	?	-3.9%	i	14.7%
Cc1ccc(/C=C/C(=O)c2ccc([N+](=O)[O-])o2)cc1	?	?	1.46µM*	i	3.26µM*
CC(=O)N1N=C(c2cccc([N+](=O)[O-])c2)OC1(C)CC(=O)Nc1ccccc1 (stereo not given)	-15.3%	20.6µM*	4.0%	i	10.0%
CC(C)(C)c1ccc(OCc2nc3ccccc3n2CCOc2ccccc2)cc1	·	i	·	i	·
COc1cccc(CNC(=O)C2CCCN(S(C)(=O)=O)C2)c1 (stereo not given)	-4.7%	i	1.6%	i	20.6µM*
CC(C)(C)NC(=O)C(c1ccco1)N(C(=O)Cn1nnc(-c2ccc(F)cc2)n1)c1ccccc1F (stereo not given)	?	18.4µM*	?	i	18.8%
O=C(COc1ccccc1F)NNC(=O)c1ccc(F)c(S(=O)(=O)N2CCOCC2)c1	?	i	-6.0%	i	-0.9%
COc1nc(OC)nc(N2CCC(C(=O)NCc3ccco3)CC2)n1	-13.7%	?	-3.5%	i	6.6%
Cc1ccc(-n2nc3c(=O)n(C(C)C(=O)NCc4ccccc4C)nc(C)c3c2C)cc1 (stereo not given)	·	i	·	14.6µM*	·
COc1cc(-c2ccc3oc(-c4ccsc4)cc(=O)c3c2)cc(OC)c1OC	16.4µM*	i	-49.2%	?	?
SMILES	ELG1 DNA repair	KB-V1 MDR tox	SW480 rereplic	KB-3-1 tox	MCF10A rerep
Cc1cccc2sc(NC(=O)CSc3nnnn3C)nc12	9.5%	i	-0.5%	i	18.4%
Cc1ccc(C(=O)NCC(=O)NCC(=O)OCC(=O)c2cccs2)cc1	15.3%	?	0.8%	i	-3.3%
Cc1ccc(C(=O)/C=C/c2ccccc2)o1	?	?	5.4%	?	?
COC(=O)[C@@]12C[C@@H](CC(=O)NCc3ccccc3)C(=O)N(Cc3ccccc3)C1=CCC(C)(C)C2	·	20.6µM*	·	?	·
CCn1c2ccccc2c2cc(NC(=O)COC(=O)c3cc(OC)c(OC)cc3OC)ccc21	9.2µM*	i	-4.7%	i	-2.0%
NC12CCc3c(no[n+]3[O-])C1(O)CC(c1ccccc1)=[N+]2[O-] (stereo not given)	13.4%	i	-3.5%	i	-10.5%
CC(C)(C)OC(=O)N(Cc1ccccc1)Cc1ccccc1OCc1cccc(NC(=O)C2CCC2)c1	·	i	5.5%	?	?
COc1cc(/C=C/C(=O)OCC(=O)NCCc2ccc(S(N)(=O)=O)cc2)ccc1OCC#N	12.5%	i	2.59µM*	i	?
c1cncc(-c2nnc3n2N=C(c2cccs2)CS3)c1	-1.2%	i	-7.4%	i	14.3%
COc1ccccc1CNS(=O)(=O)c1c(C)nc2sccn2c1=O	9.7%	i	-16.3%	i	-1.4%
O=C(CNS(=O)(=O)c1ccc(Br)s1)N1CCN(c2ncccn2)CC1	-1.1%	20.6µM*	-3.5%	i	-4.2%
COc1cccc(C=Nc2cc(C(C)C)c(O)cc2C)c1O	·	?	?	i	?
COc1cc(/C=C(\C#N)C(=O)NCC2CCCO2)ccc1OCC(N)=O (stereo not given)	7.0%	i	2.4%	i	-0.1%
CC1CC(Nc2ccccc2)c2ccccc2N1C(=O)c1ccccc1F (stereo not given)	-11.6%	i	?	i	?
Cc1cc(C)nc(NN=C(c2ccccc2)c2ccccc2)n1	?	i	10.3µM*	i	?
Cc1ccc(/C=C2/CCc3c([nH]c4ccccc34)C2=O)cc1	?	i	1.0%	i	0.9%
COc1ccc(C2c3c(-c4ccccc4O)n[nH]c3C(=O)N2CCc2ccc(OC)c(OC)c2)cc1 (stereo not given)	2.82µM*	?	-3.4%	i	?
CCc1ccc(Nc2nc3ccccc3nc2NS(=O)(=O)c2ccccc2)cc1	·	18.4µM*	·	?	·
COc1ccc(OCC(=O)Nc2ccc(NC(=O)c3cccs3)c(OC)c2)cc1	?	i	-1.5%	i	-1.4%
CN(C)CC(O)CN1C(=O)N(CN2C(=O)N(CC(O)CN(C)C)C(=O)C2(C)C)C(C)(C)C1=O (stereo not given)	0.0%	i	-1.5%	i	2.1%
CN(c1ccccc1)S(=O)(=O)c1ccccc1Br	?	i	-26.4%	i	4.3%
O=C(Nc1ccc(N2CCCCC2)cc1)c1ccc2c(c1)OCCO2	?	?	-1.8%	?	6.0%
CC[N+]1(CC(O)COC2CC(C)CC(C)(C)C2)CCOCC1 (stereo not given)	6.7%	i	1.7%	i	-3.2%
